Test results reported in PubChem BioAssay AID1626 (SRMLSC, 2009).
Screen size: about 220,000 compounds; about 2,000 (0.91%) were called active. Inconclusive results (about 2%) are left out. A selection follows. Results with a measured potency or affinity are listed apart. Unmarked numbers belong to inactive results. No stated cut-off is given here; in the data, inconclusive means inhibition above about 80% without an active follow-up result; inactive means below that; test concentration not stated here.

assay: M. tuberculosis H37Rv growth inhibitors, H37Rv strain (AID 1626); conditions: stronger effect = higher value, concentration not given here;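 further: bacteria incubated seven days before Alamar blue readout; 0% = bacteria only wells and 100% = bacteria with antibiotic wells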

Compound | inhibition
COc1ccc(-c2nnc(SCC(=O)NC(C)C)n2CC2CCCO2)cc1OC (configuration not stated) | -10.3%
COc1ccc(C2/C=C\CN(C(=O)Nc3ccccc3)CC(=O)N2Cc2ccc(F)cc2)cc1 (configuration not stated) | -8.73%
COc1ccc(C2/C=C\CN(C(=O)Oc3ccc(C(F)(F)F)cc3)CC(=O)N2Cc2ccc(F)cc2)cc1 (configuration not stated) | 2.36%
COc1ccc(NC(=O)C(=O)NCCCn2ccnc2)cc1 | -13.8%
O=C(Nc1csc([N+](=O)[O-])c1)Nc1ccccc1Cl | 76.8%
O=C(Nc1csc([N+](=O)[O-])c1)Nc1c(Cl)cccc1Cl | 0.45%
O=C(CN(CCc1ccccc1)S(=O)(=O)c1ccc(Br)cc1)N/N=C/c1ccccc1C(=O)O | 1.98%
COc1ccc(-n2nc(C(N)=O)c(O)cc2=O)cc1 | -4.24%
COc1ccccc1CNC(=O)CN1C(=O)CSc2ccc(S(=O)(=O)N3CCCC3)cc21 | -3.73%
CCOC(=O)c1ccc(N2C(=O)c3n[nH]c(C)c3C2c2ccccc2)cc1 (configuration not stated) | -3.14%
CCOC(=O)c1ccc(N2C(=O)c3n[nH]c(C)c3C2c2ccco2)cc1 (configuration not stated) | 0.01%
Cc1[nH]c2ccc(F)cc2c1CCN(Cc1cccnc1)C(=S)Nc1ccccc1 | -0.56%
CCCCCCCN1C2=NCCN2c2ccccc21 | -5.76%
CCCCC1=CC2=CC(=O)C(C)(OC(=O)CC)C(=O)C2=CN1CCN1CCOCC1 (configuration not stated) | 2.28%
Cc1ccc(C2C(C#N)=C(N)OC3=C2C(=O)CC(C)(C)C3)s1 (configuration not stated) | 2.18%
CC1(C)CC(=O)C2=C(C1)OC(N)=C([N+](=O)[O-])C2c1cccs1 (configuration not stated) | 3.66%
O=C1/C(=C/c2ccccc2Cl)N2CCC1CC2 | 7.2%
Cc1ccc2c(c1)C(c1ccncc1)=NNC(c1ccc(F)cc1)=N2 | 5.08%
COc1ccc(-c2ccc([C@H]3[C@@H]4C=CCC[C@@]4(C)C(=O)N3Cc3ccccc3)c(F)c2)cc1 | 21.9%
COc1ccc(-c2ccc(OC)c([C@H]3[C@@H]4C=CCC[C@@]4(C)C(=O)N3Cc3ccccc3)c2)cc1OC | 10.5%
O=C(CCn1c(=O)oc2ccccc21)N(Cc1ccccc1)c1ccccc1 | -1.76%
Cc1nc2c(cnn2-c2ccccc2)c(=O)n1/N=C/c1ccccc1 | 3.66%
COc1ccc(C(=O)Cc2nnc(C)s2)c(OC)c1 | -1.08%
Cc1[nH]c2ccccc2c1-c1csc(NC(=O)CN2CCOCC2)n1 | 1.74%
O=C(COC(=O)c1c2c(nc3ccccc13)CCCC2)Nc1ccc2c(c1)OCO2 | 4.85%

Compound | inhibition
O=C(COC(=O)c1cc(-c2ccccc2)nc2ccccc12)Nc1ccc2c(c1)OCO2 | -6.74%
COc1ccc(S(=O)(=O)N2CCCCCC2)cc1C(=O)OC(C)C(N)=O (configuration not stated) | -6.24%
CCN(CCCNC(=O)C1CCCN(S(=O)(=O)c2cnc[nH]2)C1)c1ccccc1 (configuration not stated) | -7.75%
COc1ccc(C)cc1NC(=O)C(OC(=O)C1CC1)c1ccccc1 (configuration not stated) | 0.31%
COc1ccc(C(=O)OCC(=O)Nc2ccc(Cl)cn2)cc1 | -2.66%
O=C(COC(=O)c1ccccc1)Nc1ccc(Cl)cn1 | -1.7%
O=C(CCN1C(=O)S/C(=C\c2cccs2)C1=O)NC1=NCCS1 | -3.39%
Nc1nc(CN2CCN(c3ccccc3F)CC2)nc(Nc2ccccc2)n1 | 55.9%
COc1ccc(Nc2nc(N)nc(CCl)n2)cc1 | 63.6%
COc1ccc(Nc2nc(N)nc(COc3ccc(OC)cc3)n2)cc1 | 3.88%
CCOC(=O)N1CCN(Cc2nc(N)nc(Nc3ccc(OCC)cc3)n2)CC1 | -0.7%
Nc1nc(CN2CCN(Cc3ccccc3)CC2)nc(Nc2ccccc2)n1 | -0.83%
COc1cc(NC(=O)CCN2CCN(c3ccccc3F)CC2)cc(OC)c1 | -9.84%
CCOc1ccc(NC(=O)CCN2CCN(c3ccccc3OC)CC2)cc1 | 7.58%
Nc1nc(CN2CCCCCC2)nc(Nc2ccccc2)n1 | 0.64%
Cc1cc(Nc2ccc(C)c(Br)c2)n2nc(C)nc2n1 | -3.51%
Cc1cccn2c(=O)c(/C=N/O)c(Nc3ccccc3F)nc12 | -2.23%
CCOC(=O)c1cccc(NC(=O)CN(c2ccc(C)cc2)S(=O)(=O)c2c(C)n[nH]c2C)c1 | -3.83%
Cc1ccc(Nc2nc(N)nc(CCl)n2)cc1 | 73.8%
COc1cccc(Nc2nc(N)nc(CCl)n2)c1 | 75.6%
Cc1ccc(SCc2nc(-c3ccccn3)no2)cc1 | 11.6%
CCOC(=O)CSc1nc(-c2ccccn2)ncc1OC | 10.3%
FC(F)(F)c1cc(Sc2ccccc2)nc(-c2ccccn2)n1 | 4.07%
COc1cnc(-c2ccccc2)nc1Sc1ccccc1 | -2.28%
COc1cnc(N(C)C)nc1Sc1ccc(Cl)cc1 | -2.94%

Compound | inhibition
COc1cccc(-c2nc(-c3ccccn3)no2)c1OC | -1.55%
COc1ccc(Sc2cc(C(F)(F)F)nc(-c3ccccn3)n2)cc1 | 4.59%
COc1ccccc1-c1nc(-c2ccccn2)no1 | 0.6%
c1ccc2c(N3CCCCC3)nnc(N3CCCCC3)c2c1 | -2.8%
Cc1nc(-c2ccccc2)sc1C1(C)CC(c2ccc(C#N)cc2)=NO1 (configuration not stated) | -5.09%
Cc1cnc(C(=O)OCC(=O)Nc2cc(Cl)cc(Cl)c2)cn1 | -2.03%
CC(=O)N1CCC2(CC1)CC(=O)c1cc(OCC(=O)NCc3ccc(C)cc3)ccc1O2 | 4.89%
CCOc1ccc(Cc2noc3c2C(=O)CC(C)(C)C3)cc1OCC | 5.77%
O=C(CNc1cc(S(=O)(=O)N2CCCC2)ccc1OCC(F)(F)F)Nc1cc(Cl)cc(Cl)c1 | 0.25%
CCC12CN3CCN(CC(C3)C1O)C2 (configuration not stated) | -8.91%
CCOC(=O)C(NC(=O)CC(C)C)(Nc1sc(C)c(CC)c1C#N)C(F)(F)F (configuration not stated) | -1.9%
OC(CNCc1cccc(Cl)c1)c1ccccc1 (configuration not stated) | 6.44%
NCC(c1ccccc1)c1c[nH]c2ccccc12 (configuration not stated) | -2.1%
COc1ccc(C2=NCCn3cccc32)c(OC)c1 | 4.72%
Cc1ccn2c(NC3CCCC3)c(-c3cccs3)nc2c1 | -6.97%
Cc1ccccc1Nc1c(-c2cccnc2)nc2ccccn12 | 3.53%
Cc1ccn2c(Nc3ccc4c(c3)OCO4)c(-c3ccccn3)nc2c1 | 12.5%
Cc1ccn2c(NC3CCCC3)c(-c3ccncc3)nc2c1 | -0.8%
Cc1ccn2c(Nc3ccccc3C)c(-c3cccnc3)nc2c1 | 3.46%
Cc1ccc(Nc2c(-c3ccccc3)nc3cnccn23)cc1 | 3.65%
Cc1ccc(-c2nc3ncccn3c2Nc2ccccc2C)o1 | 10.9%
Cc1ccn2c(Nc3ccccc3C)c(-c3ccncc3)nc2c1 | -1.59%
CCOc1ccccc1NC(=O)CN1C(=O)COc2ccc(Cl)cc21 | -3.19%
Cc1cc(CNC(=O)Cn2nc(C)c([N+](=O)[O-])c2C)c2ccccc2n1 | -7.05%
Oc1cccnc1CCc1ccccc1 | -10.6%

Compound | inhibition
CCOC(=O)c1sc(NC(=O)c2ccc(C)o2)nc1C | 2.75%
CCCn1nnc(NC(=O)c2cccnc2Cl)n1 | 7.01%
Cc1cc(NC(=O)CSc2nc(C3CCCCC3)nc3ccccc23)no1 | 7.18%
Nc1c(-c2ccccc2)cnc2cc(-c3ccccc3)nn12 | 4.02%
Cc1ccc(-c2nc3cnccn3c2Nc2ccccc2)o1 | 9.96%
Cc1ccn2c(NCc3ccccc3)c(-c3cccs3)nc2c1 | 6.23%
CCOc1ccccc1NC(=O)NC1(C(=O)N2CCOCC2)CCCCC1 | -10.7%
O=C(CSc1nnc(-c2ccc(O)cc2)n1Cc1ccco1)c1cccs1 | 2.2%
O=C(CSCc1ccco1)c1cccs1 | -1.66%
O=S(=O)(c1cccc2cccnc12)N1CCN(Cc2ccc3c(c2)OCO3)CC1 | -5.89%
Cc1[nH]c2ccccc2c1/C=N/NC(=O)CNC(=O)COc1ccccc1 | 10%
COc1ccc(-c2noc(CN3CCCCC3c3nccn3C)n2)cc1 (configuration not stated) | 6.82%
COc1ccc(OC)c(-c2nc(CN3CCCCC3c3cccnc3)c(C)o2)c1 (configuration not stated) | -0.43%
CC(C)N(Cc1nccn1C)C(=O)CCc1nnc(CCCc2ccccc2)o1 | -2.35%
COc1nc(N(c2ccccc2)c2ccccc2)nc(-n2ccnc2)n1 | 25.8%
c1ccc(-c2nc(NC3CC3)nc(-n3ccnc3)n2)cc1 | -0.68%
c1ccc(-c2ccc(CN3CCN(c4ncccn4)CC3)cc2)cc1 | -1.29%
CCCCNc1nc(N(C)c2ccccc2)nc(-n2ccnc2)n1 | 51.3%
c1ccc(-c2nc(-n3ccnc3)nc(-n3ccnc3)n2)cc1 | 3.02%
Nc1nc(N2CCCCC2)nc(N(c2ccccc2)c2ccccc2)n1 | 1.26%
C=CCNc1nc(-c2ccccc2)nc(-n2ccnc2)n1 | 16.6%
c1ccc(N(c2ccccc2)c2nc(-n3ccnc3)nc(-n3ccnc3)n2)cc1 | -4.28%
